Source: PubChem BioAssay
Shown are actives, neighbours in structure and some others; about 5.4% of the full set was active somewhere.
PNC assembly inh – blocks assembly of the perinucleolar compartment | PC3M PTB-GFP, PNC prevalence imaging, 16 h; active compounds read low | AID 2417 | hit rate 3.1% among 140,000 | activity change (PNC), negative = inhibition, % at 10 µM;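 active = readout at or below -70, meaning at least 70% loss of cells showing the perinucleolar compartment, a nuclear body marking cancer cells; inconclusive = readout between -30 and a set limit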;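 also: plate controls were DMSO wells for no effect and camptothecin positive control wells for full effect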
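Read-out is percentage of cells bearing a perinucleolar compartment, from automated 20x imaging of fixed, Hoechst-stained PC3M PTB-GFP cells. Cells were seeded 4 h, then exposed 16 h to compound (23 nl of library stock) in duplicate plates.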
IMPase inh – cell-permeable inhibitors of inositol monophosphatase (IMPase); P97697; CHO-M1 cells, IP1 accumulation, HTRF TR-FRET ratio; inhibition (IP1 accumulation), % at 46.1 µM; 120,000 tested, under 10 active; AID 901; active = well fitted curve in the direction sought with a large enough effect in the signal ratio, not every such curve was filed as active; inconclusive = small, poorly fitted or top-dose-only effect, or a change in a side signal; inactive = no such curve, though single readings can be large or run the other way; the % refers to the signal ratio;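 also: cells stimulated with carbachol in lithium chloride buffer; plate controls were DMSO basal wells for no effect and reference inhibitor wells for full effect; higher means more IMPase inhibition seen as more IP1 and lower FRET ratio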
Target sequence (P97697 whole entry, looked up): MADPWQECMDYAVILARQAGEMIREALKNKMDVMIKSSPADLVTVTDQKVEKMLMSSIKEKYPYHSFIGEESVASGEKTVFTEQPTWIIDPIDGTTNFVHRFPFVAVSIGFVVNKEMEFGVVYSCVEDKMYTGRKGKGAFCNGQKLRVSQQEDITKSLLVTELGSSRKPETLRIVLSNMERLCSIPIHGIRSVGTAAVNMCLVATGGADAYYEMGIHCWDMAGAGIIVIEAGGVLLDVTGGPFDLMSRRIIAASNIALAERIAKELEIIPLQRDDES
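CHO-M1, 2000 cells/well, cultured 16–30 h; cpd up to 46 uM; carbachol (50 uM solution, stimulation buffer w/ 50 mM LiCl, pH 7.4), 30 min 37C; IP-One TR-FRET, 10 min RT; Ex 320/Em 665, 620; Hill-fit AC50.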
IMPase Li cell – IMPase inhibition in cells with lithium potentiation; CHO-M1 cells, IP1 TR-FRET (IP-One), carbachol + lithium; Potency, µM (series often up to 59.4 µM), without a hit: at the top dose activity, negative = IMPase inhibition, most hits filed as inhibitors; hit rate 0.35% among 210,000;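 also: IP1 builds up when IMPase is blocked and the TR-FRET signal falls; potency is read from the fitted curve at half-maximal effect; plate controls were basal vehicle for no effect and high inhibitor control for full effect; nearly all actives have a fitted effect of over 50% in size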
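Steps: plate 2000 CHO-M1 cells per well and culture 16–30 h; add compound and lithium; incubate 30 min, 37C; add d2-IP1 tracer and Eu cryptate anti-IP1 antibody in lysis buffer; read after 10 min at room temperature.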
ALOX15B inhib – inhibitors of human 15-lipoxygenase 2 (ALOX15B) | O15296 | AID 881 | purified 15hLO-2, xylenol orange hydroperoxide absorbance | hit rate 0.56% among 110,000 | Potency, µM (highest dose often 57.1 µM), inactives show top-dose activity change, negative = inhibition, usual class: inhibitors; also: potency is read from the fitted curve at half-maximal effect; nearly all actives have a fitted effect of over 60% in size
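Purified human 15hLO-2 (50 nM) preincubated 15 min with compound, then 45 uM arachidonic acid for 90 min at RT in 25 mM Hepes pH 7.5, 0.01% Triton X-100. Hydroperoxide detected by Fe-xylenol orange; 573/405 nm absorbance ratio.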
12-hLO inh – 12-hLO (ALOX12) enzyme inhibition. AID 1452. P18054. hit rate 0.12% among 150,000. purified 12-hLO, xylenol orange hydroperoxide absorbance. Potency, µM (doses to about 57.1 µM), for the others: top-dose activity change, negative = inhibition, actives largely listed as inhibitors; also: potency is read from the fitted curve at half-maximal effect; nearly all actives have a fitted effect of over 55% in size
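Hydroperoxide output read as Fe(III)-xylenol orange absorbance, 573-to-405 nm ratio, after 30 min reaction with 40 uM arachidonic acid. Enzyme: 150 nM purified human 12hLO, 15 min compound preincubation; 25 mM Hepes pH 7.0, room temperature.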
HPGD block – inhibitors of human 15-hydroxyprostaglandin dehydrogenase (HPGD) | P15428 | purified HPGD, NADH fluorescence kinetic, PGE2 substrate | Potency, µM, inactives show at the highest dose activity change, negative = inhibition, most hits filed as inhibitors | hit rate 4.3% among 150,000 | AID 894; active = well fitted inhibition curve with a large enough effect, not every such curve was filed as active; inconclusive = small, poorly fitted or top-dose-only effect, or another doubt; inactive = no such curve, though single readings can be large or run the other way; also: potency is read from the fitted curve at half-maximal effect
Target sequence (P15428 whole entry, looked up): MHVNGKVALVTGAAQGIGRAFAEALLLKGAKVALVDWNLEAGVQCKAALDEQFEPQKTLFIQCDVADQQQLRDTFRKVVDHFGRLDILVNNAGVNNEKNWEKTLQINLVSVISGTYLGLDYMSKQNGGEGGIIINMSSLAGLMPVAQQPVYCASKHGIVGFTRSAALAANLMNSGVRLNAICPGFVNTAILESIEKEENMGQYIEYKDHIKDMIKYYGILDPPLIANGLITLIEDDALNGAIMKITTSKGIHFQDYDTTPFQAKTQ
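NADH formation kinetics: reaction with 30 uM PGE2 and 1 mM NAD+ (final), 20 nM enzyme, Tris-HCl pH 8 with Tween 20, after 15 min compound preincubation at room temperature. Fluorescence change, last versus first of five reads.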
The depositor's hits bear a star; ? = inconclusive; nt = no result given; [ ] = remark or other dose. Unless noted, calls follow the shape of the dose curve; as a rule, active = well fitted curve in the direction sought with a large enough effect; inconclusive = small, poorly fitted or top-dose-only effect, or another doubt; inactive = no such curve, though single readings can be large; an effect the other way counts as inactive or inconclusive. Unless noted, % is scaled to controls: 0 for no effect and ±100 for the full control effect.

SMILES | PNC assembly inh | IMPase inh | IMPase Li cell | ALOX15B inhib | 12-hLO inh | HPGD block
COc1cc2[nH]c(=O)n3nc(-c4ccccc4)nc3c2cc1OC | -100* | 1 | 16% | nt | 3% | ?
COc1ccc(OC)c(NC(=O)N2c3ccccc3Sc3ccccc32)c1 | nt | 1 | nt | nt | nt | nt
COc1cc(C(=S)N2CCCC2)cc(OC)c1O | ? | -9 | 32%[38.3 µM] | 1% | 2% | 20µM*
CC(C)NC(=O)CSc1nc2ccccc2n1-c1ccccc1 | 9 | 3 | 7% | nt | -5% | -9%
O=C1CCC(=O)N1OCCCOc1ccc(Br)cc1Cl | -11 | 8 | -1% | nt | -2% | 18µM*
Clc1ccc(Cn2nnc(-c3ccccc3)n2)cc1 | -100* | 14 | 12% | nt | -3% | -14%
O=S(=O)(c1ccc(-c2csc(-c3cccnc3)n2)cc1)N1CCCC1 | 17 | -1 | 22%[38.3 µM] | 4% | -4% | ?
O=C(NCC1CCCO1)Nc1ccc2c(c1)OCO2 (centres undefined) | nt | nt | 1% | nt | nt | nt
CC#CCN1c2ccccc2[C@]23C[C@@H](C(=O)OC)N(C(=O)COCc4ccccc4)C2=NC(C(=O)OC)=C(C(=O)OC)[C@H]13 | nt | nt | 6% | nt | 4%[11.4 µM] | 4%
COc1ccc(NC(=O)c2c(NC(=O)C(F)(F)F)sc3c2CCCCC3)cc1 | nt | 3 | nt | nt | nt | nt
COc1ccccc1-c1nnc2sc(-c3ccc(N(C)C)cc3)nn12 | -10 | -15 | nt | nt | 2% | nt
CCNCCNC(=O)c1c(O)c2c([nH]c1=O)CCCC2 | 0 | 3 | 2%[38.3 µM] | 9% | 6% | -6%
COC(=O)CCCC(=O)O | nt | nt | 7% | 11%[11.4 µM] | 2%[11.4 µM] | -6%
O=C(C1=C(O)C(=O)N(Cc2ccccc2)C1c1ccncc1)c1ccco1 (centres undefined) | 34 | -22 | -23% | -5% | -1% | -4%
O=C(NC(=S)Nc1nc2ccccc2s1)c1cccs1 | -100* | nt | 9% | nt | 0% | -18%
N[C@@H](CCC(=O)N[C@H](CSN=O)C(=O)NCC(=O)O)C(=O)O | nt | nt | -5% | nt | nt | -5%
CCC(=O)Nc1ccc(-c2cc(-c3ccccc3)nc(-c3ccc(NC(=O)CC)cc3)n2)cc1 | ? | ? | 10µM* | ? | -6% | ?
O=C(/C=C/c1ccccc1)NC(=S)Nc1ccc(N2CCOCC2)c(Cl)c1 | 21 | 9 | nt | -12% | -10% | nt
Cc1ccc(C(=O)Nc2ccc3oc(-c4cc(Br)ccc4Cl)nc3c2)cc1 | nt | -10 | nt | nt | nt | nt
Clc1ccccc1-c1ccc2ncnc(NCCN3CCOCC3)c2c1 | nt | nt | ? | 55% | nt | nt
C[C@]12CC[C@H]3c4ccc(O)cc4CC[C@@H]3[C@H]1CC[C@@H]2OP(=O)(O)O | nt | nt | 5% | -4%[11.4 µM] | -2%[11.4 µM] | -3%
CCCc1ccc(-c2cc(C(=O)NN3CCOCC3)c3ccccc3n2)cc1 | 31 | 4 | -14%[38.3 µM] | 1% | 8% | -29%
Cc1ccc(NC(=O)c2ccc(Cl)c(N3C(=O)C=CC3=O)c2)cc1 | 27 | 3 | 45%[38.3 µM] | 0.32µM* | ? | 3.5µM*
O=C(CCc1ccccc1)n1nc(-c2ccco2)nc1SCc1ccccc1 | ? | -10 | 6%[38.3 µM] | -10% | -3% | 8.9µM*
CCOC(=O)Cc1csc(-n2sc3ccccc3c2=O)n1 | 8 | ? | 7.9µM* | 1.3µM* | 4.5µM* | 1.4µM*
SMILES | PNC assembly inh | IMPase inh | IMPase Li cell | ALOX15B inhib | 12-hLO inh | HPGD block
COC(=O)/C=C/c1ccc2c(c1)OCO2 | nt | nt | -1% | nt | nt | nt
Cc1cc(NC(=O)c2cc(-c3ccccn3)nc3ccccc23)no1 | -3 | 3 | -12%[38.3 µM] | 3% | 1% | -4%
O=c1cc(/N=C/c2coc3c(ccc4ccccc43)c2=O)[nH]c(=S)[nH]1 | 39 | nt | 2% | nt | -3% | 2.2µM*
Cc1cnc(C(=O)Nc2cccc(-c3nnc4n3CCCCC4)c2)cn1 | 31 | 5 | -1%[38.3 µM] | 4% | 0% | 13µM*
CCOc1ccc(C(=O)c2cccs2)cc1 | 17 | -3 | -12%[38.3 µM] | -4% | 0% | 16µM*
N#CC1=C(SCc2ccccc2)NC2=C(C(=O)CCC2)C1c1ccc2c(c1)OCO2 (centres undefined) | 36 | -13 | 5%[38.3 µM] | -29% | -21% | -29%
CCCCCS(=O)(=O)CCCCCCCCCCn1c(-c2ccc(O)cc2)c(C)c2cc(O)ccc21 | nt | nt | 20% | -26% | -10% | ?
Cc1cc(NC(=O)c2cc(Cl)ccc2Cl)ccc1-c1cc2ccccc2oc1=O | nt | -11 | nt | nt | nt | nt
Cc1cc(C)nc(Sc2nc(C)nc3c2oc2ccccc23)n1 | 128 | 0 | -1%[38.3 µM] | -20% | 1% | 32µM*
COc1cc(S(=O)(=O)N2CCCCC2)ccc1NC(=O)c1ccccc1Cl | -100* | 17 | 7% | nt | -1% | -16%
COc1cc(C=O)ccc1OCCOCCOc1ccc(Cl)cc1 | 19 | -2 | 7%[38.3 µM] | 0% | -2% | -29%
CCOc1ccc(Cc2nnc(N)s2)cc1OCC | -86* | -6 | 21%[38.3 µM] | 2% | 1% | -5%
O=c1cnc2cncnc2n1Cc1ccc(F)cc1 | nt | nt | -3% | -5% | nt | nt
Cc1cc(C)nc(N/N=C/c2ccco2)n1 | -110* | -2 | 27%[38.3 µM] | -3% | -1% | -3%
CCOC(=O)C(=CNc1ccc(NC2=NCC(C)S2)cc1)C(=O)OCC (centres undefined) | ? | nt | -3% | nt | -1% | 14µM*
CCOc1ccc(C(C)NC(=O)C2CCC2)cc1 (centres undefined) | 21 | nt | 6% | nt | 21% | 25µM*
Cc1nnc(NC(=O)C2CCCO2)s1 (centres undefined) | ? | 12 | 8% | nt | 5% | 13µM*
CC(C)NC(=O)CSc1nnc(-c2ccc(C(C)(C)C)cc2)n1C | -100* | 9 | 6% | nt | -1% | -5%
COCCCn1c2nc3ccccc3nc2c2c(=O)n(-c3ccccc3OC)c(C)nc21 | -100* | -17 | -24% | nt | 5% | ?
O=C(Nc1sc2c(c1C(=O)O)CCCC2)c1cccs1 | 27 | -5 | 1%[38.3 µM] | -16% | -2% | 25µM*
CC(C)COc1ccc(C(=O)NCc2ccco2)cc1 | ? | 8 | 25%[38.3 µM] | -12% | 2% | 16µM*
COc1ccc(C(OCCN2CCC[C@@H](C(=O)O)C2)(c2ccc(OC)cc2)c2ccc(OC)cc2)cc1 | nt | -1 | 5% | 1% | -1% | -1%
COc1ccc(CCNC(=O)Cc2cc(=O)[nH]c(=O)[nH]2)cc1OC | 62 | 6 | ? | 4% | 13% | -6%
